Laboratory results from PubChem BioAssay (NCI).
Where “and” joins values, the source holds several entries; their conditions need not be identical. Identical values can stand only once. This is part of a sample that, as a whole, favours compounds with a hit. Of some 79,000 tested, about 15% had one in any assay. The source holds several records for some structures; these can differ, active in one and inactive in another. Calls of active or inactive are those of the source. Rule as the data show it: active = growth inhibition above about 70%; inactive = the rest.

Key:
[1] = NCI Yeast Anticancer Drug Screen. Data for the mlh1 strain (AID 171);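 also: 0% = growth of vehicle-treated control cultures of the same strain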; conditions: S. cerevisiae mlh1 strain growth inhibition, stronger effect = higher value
How it was run: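 A yeast strain with a defined genetic lesion serves as the test organism. Cultures receive compound or vehicle, and growth is measured.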

[2] = NCI Yeast Anticancer Drug Screen. Data for the sgs1 strain (AID 173);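 also: 0% = growth of vehicle-only control cultures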; conditions: S. cerevisiae sgs1 mutant, stronger effect = higher value
How it was run: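 A genetically defined yeast mutant is incubated with the test compound, and its growth is compared to that of the same strain given vehicle.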

[3] = NCI Yeast Anticancer Drug Screen. Data for the mlh1 rad18 strain (AID 175); conditions: S. cerevisiae mlh1 rad18 strain growth inhibition, stronger effect = higher value
How it was run: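 Steps: expose repair-defective yeast to compound; measure growth; express inhibition against vehicle-treated controls.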

[4] = NCI Yeast Anticancer Drug Screen. Data for the rad18 strain (AID 177); conditions: S. cerevisiae rad18 mutant growth inhibition, stronger effect = higher value
How it was run: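 Measured value is growth inhibition of a yeast strain bearing a DNA repair alteration, referenced to vehicle-treated cells.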

[5] = NCI Yeast Anticancer Drug Screen. Data for the rad52 strain (AID 147);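 also: 0% = growth of vehicle-treated control cultures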; conditions: S. cerevisiae rad52 mutant growth inhibition, stronger effect = higher value
How it was run: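 Here a repair-compromised yeast strain receives each compound; its growth is then quantified and normalised to vehicle-only controls.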

[6] = NCI Yeast Anticancer Drug Screen. Data for the wt1 strain (AID 149);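 also: 0% = growth of vehicle-treated wt1 cultures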; conditions: S. cerevisiae wt1 strain (SPY 50644) growth inhibition, stronger effect = higher value
How it was run: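 Vehicle-normalised growth inhibition; strain wt1; compound exposure.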

[7] = NCI Yeast Anticancer Drug Screen. Data for the rad50EPP+ strain (AID 151);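 also: 0% = growth of vehicle-treated control cultures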; conditions: S. cerevisiae rad50 mutant strain, stronger effect = higher value
How it was run: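 Read-out is yeast growth inhibition relative to vehicle; cells used were the rad50EPP+ strain.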

[8] = NCI Yeast Anticancer Drug Screen. Data for the mgt1 strain (AID 153); conditions: S. cerevisiae mgt1 mutant growth inhibition, stronger effect = higher value
How it was run: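 Measured: inhibition of mgt1 yeast growth by compound, normalized to vehicle-treated cultures.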

[9] = NCI Yeast Anticancer Drug Screen. Data for the rad50 strain (AID 155);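 also: 0% = growth of vehicle-only cultures of the same strain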; conditions: S. cerevisiae rad50 strain growth inhibition, stronger effect = higher value
How it was run: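 A DNA repair-deficient yeast mutant serves as the test organism; compound-induced growth inhibition is calculated against vehicle-treated cells.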

[10] = NCI Yeast Anticancer Drug Screen. Data for the mec2-1 strain (AID 157); conditions: S. cerevisiae mec2-1 strain, stronger effect = higher value
How it was run: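 Using mec2-1 yeast: add compound, measure growth, express inhibition versus vehicle-treated cultures.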

[11] = NCI Yeast Anticancer Drug Screen. Data for the sgs1 mgt1 strain (AID 161);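 also: 0% = growth of cultures given vehicle only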; conditions: S. cerevisiae sgs1 mgt1 strain, stronger effect = higher value
How it was run: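 Growth of a repair-deficient yeast mutant was monitored after compound treatment and expressed as inhibition relative to vehicle-treated cultures.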

[12] = NCI Yeast Anticancer Drug Screen. Data for the CLN2oe strain (AID 163);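 also: 0% = growth of vehicle-only control cultures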; conditions: S. cerevisiae CLN2oe strain, stronger effect = higher value
How it was run: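 Whole-cell yeast growth assay. A strain engineered for altered cell-cycle control received compound, and inhibition relative to vehicle-treated cultures was recorded.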

[13] = NCI Yeast Anticancer Drug Screen. Data for the cln2 rad14 strain (AID 165);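 also: 0% = growth equal to vehicle treated cultures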; conditions: S. cerevisiae cln2 rad14 strain, stronger effect = higher value
How it was run: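 Yeast strain cln2 rad14, bearing defects in cell cycle control and DNA repair, serves as the test system; values reflect growth inhibition compared with vehicle.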

[14] = NCI Yeast Anticancer Drug Screen. Data for the bub3 strain (AID 167); conditions: S. cerevisiae bub3 mutant strain, stronger effect = higher value
How it was run: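 Inhibition values come from growth of compound-treated mutant yeast normalised to vehicle-treated controls.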

[15] = NCI Yeast Anticancer Drug Screen. Data for the wt2 strain (AID 169);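 also: 0% = growth of vehicle-treated yeast cultures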; conditions: S. cerevisiae wt2 strain growth inhibition, stronger effect = higher value
How it was run: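 Treated yeast vs. vehicle-treated yeast: growth inhibition determined.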

[16] = NCI Yeast Anticancer Drug Screen. Data for the rad14 strain (AID 159);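 also: 0% = growth of vehicle-treated control cultures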; conditions: S. cerevisiae rad14 strain growth inhibition, stronger effect = higher value
How it was run: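 Vehicle-treated cultures served as the baseline for growth inhibition of a DNA repair-mutant yeast strain exposed to each compound.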

[17] = at 5.0 µM (retest, dose inferred, filed as 0.5)
[18] = at 50.0 µM (retest, dose inferred, filed as 5.0)

Measured: growth inhibition

CCCOC(=O)C(F)C(Br)C(=O)OCCC (stereo unspecified)
active: [1]; at 3.7 µM 92% | [1]; at 11.0 µM 98% | [1]; at 33.0 µM 97% | [1]; at 100.0 µM 99% | [2]; at 3.7 µM 96% | [2]; at 11.0 µM 98% | [2]; at 33.0 µM 97% | [2]; at 100.0 µM 99% | [3]; [17] 93% | [3]; [18] 98% | [3]; at 50.0 µM 89% | [4]; at 3.7 µM 93% | [4]; at 11.0 µM 97% | [4]; at 33.0 µM 96% | [4]; at 100.0 µM 98%
inactive: [1]; at 1.2 µM 40% | [2]; at 1.2 µM 50% | [4]; at 1.2 µM 59%

CN(C)c1ccc(N=Nc2ccncc2)cc1
active: [5]; at 100.0 µM 71% | [7]; at 33.0 µM 87% | [7]; at 100.0 µM 82% | [9]; at 50.0 µM 82.3% | [9]; at 100.0 µM 77% | [11]; at 50.0 µM 70.6% | [14]; at 33.0 µM 78% | [14]; [18] 73% | [14]; at 50.0 µM 86.5% | [14]; at 100.0 µM 86%
inactive: [5]; at 1.2 µM 1% | [5]; at 3.7 µM 1% | [5]; at 11.0 µM 15% | [5]; at 33.0 µM 33% | [6]; at 1.2 µM -7% | [6]; at 3.7 µM -3% | [6]; at 11.0 µM -1% | [6]; at 33.0 µM -1% | [6]; at 100.0 µM 40% | [7]; at 1.2 µM 3% | [7]; at 3.7 µM 12% | [7]; at 11.0 µM 64% | [8]; at 1.2 µM -2% | [8]; at 3.7 µM 12% | [8]; at 11.0 µM 31% | [8]; at 33.0 µM 35% | [8]; at 100.0 µM 49% | [9]; at 1.2 µM 8% | [9]; at 3.7 µM 11% | [9]; [17] -86% | [9]; at 11.0 µM 31% | [9]; at 33.0 µM 55% | [9]; [18] 27% | [10]; at 1.2 µM -2% | [10]; at 3.7 µM 7% | [10]; [17] -41% | [10]; at 11.0 µM 19% | [10]; at 33.0 µM 18% | [10]; [18] -3% | [10]; at 50.0 µM 53.1% | [10]; at 100.0 µM 67% | [11]; [17] -19% | [11]; [18] 32% | [12]; at 1.2 µM 13% | [12]; at 3.7 µM 22% | [12]; at 11.0 µM 37% | [12]; at 33.0 µM 38% | [12]; at 100.0 µM 36% | [13]; [17] -36% | [13]; [18] 2% | [13]; at 50.0 µM 37.1% | [14]; at 1.2 µM 4% | [14]; at 3.7 µM 22% | [14]; [17] -13% | [14]; at 11.0 µM 60% | [15]; at 1.2 µM 3% | [15]; at 3.7 µM 7% | [15]; at 11.0 µM 22% | [15]; at 33.0 µM 23% | [15]; at 100.0 µM 20% | [1]; at 1.2 µM 7% | [1]; at 3.7 µM 11% | [1]; at 11.0 µM 29% | [1]; at 33.0 µM 42% | [1]; at 100.0 µM 47% | [2]; at 1.2 µM 15% | [2]; at 3.7 µM 41% | [2]; at 11.0 µM 63% | [2]; at 33.0 µM 67% | [2]; at 100.0 µM 68% | [3]; [17] -82% | [3]; [18] 4% | [3]; at 50.0 µM 67.7% | [4]; at 1.2 µM 6% | [4]; at 3.7 µM 24% | [4]; at 11.0 µM 35% | [4]; at 33.0 µM 19% | [4]; at 100.0 µM 31%

Cc1cc(N(CCOS(C)(=O)=O)CCOS(C)(=O)=O)ccc1C=Nc1ccc(-c2nc(Cc3ccccc3)sc2C)cc1
inactive: [5]; at 1.2 µM 9% | [5]; at 3.7 µM 52% | [6]; at 1.2 µM -29% | [6]; at 3.7 µM -10% | [6]; at 11.0 µM 28% | [7]; at 1.2 µM 1% | [7]; at 3.7 µM -19% | [7]; at 11.0 µM 10% | [7]; at 33.0 µM 37% | [8]; at 1.2 µM -24% | [8]; at 3.7 µM 4% | [8]; at 11.0 µM 55% | [9]; at 1.2 µM 12% | [9]; at 3.7 µM 23% | [9]; [17] 44% and 1% | [9]; at 50.0 µM 52.9% | [10]; at 1.2 µM -26% | [10]; at 3.7 µM 4% | [10]; [17] 40% and -3% | [10]; at 50.0 µM 49.3% | [16]; at 1.2 µM 3% | [16]; at 3.7 µM 38% | [12]; at 1.2 µM 23% | [12]; at 3.7 µM 0% | [12]; at 11.0 µM 57% | [13]; [17] 29% and 0% | [13]; [18] -12% and 35% | [14]; at 1.2 µM -32% | [14]; at 3.7 µM -38% | [14]; [17] 16% and -2% | [14]; at 11.0 µM 25% | [14]; [18] -14% and 55% | [15]; at 1.2 µM -12% | [15]; at 3.7 µM 10% | [15]; at 11.0 µM 48% | [4]; at 1.2 µM 41%
95% (active) and 49% (inactive): [9]; [18]
97% (active) and 46% (inactive): [10]; [18]
78% (active) and -3% (inactive): [3]; [17]
97% (active) and 43% (inactive): [3]; [18]
86.2% (active) and 27.1% (inactive): [13]; at 50.0 µM
active: [5]; at 11.0 µM 84% | [5]; at 33.0 µM 92% | [5]; at 100.0 µM 96% | [6]; at 33.0 µM 90% | [6]; at 100.0 µM 98% | [7]; at 100.0 µM 92% | [8]; at 33.0 µM 90% | [8]; at 100.0 µM 98% | [9]; at 11.0 µM 71% | [9]; at 33.0 µM 93% | [9]; at 100.0 µM 97% | [10]; at 11.0 µM 72% | [10]; at 33.0 µM 93% | [10]; at 100.0 µM 98% | [16]; at 11.0 µM 80% | [16]; at 33.0 µM 96% | [16]; at 100.0 µM 96% | [12]; at 33.0 µM 91% | [12]; at 100.0 µM 97% | [14]; at 33.0 µM 89% | [14]; at 100.0 µM 98% | [15]; at 33.0 µM 92% | [15]; at 100.0 µM 98% | [3]; at 50.0 µM 77% | [4]; at 3.7 µM 73% | [4]; at 11.0 µM 90% | [4]; at 33.0 µM 94% | [4]; at 100.0 µM 98%
84.2% (active) and 37% (inactive): [14]; at 50.0 µM
